Results as given in PubChem BioAssay (Tox21).
Where “and” joins values, the source holds several entries; their conditions need not be identical. Equal entries are not always repeated. Results filed as inconclusive are left out. Entries that show only a call come without a potency. More than one record can exist for a structure, and the calls need not agree. Calls of active or inactive are those of the source. The call rests on the fitted dose curve; in most records, active means well fitted cell-killing curve with a large enough effect in the repeat runs; inconclusive means weak or mixed curves, or effect the other way; inactive means no such curve, though single readings can be large or run the other way. Residues, ends and D or L forms follow the SMILES beside them.
Potency means the concentration at half of the fitted maximal effect.

Assay: qHTS assay to identify small molecule antagonists of the thyroid receptor (TR) signaling pathway - cell viability counter screen (AID 743064); further: nearly all actives have a fitted effect of over 50% in size
Settings: GH3.TRE-Luc viability, CellTiter-Fluor, 24 h; series mostly up to 70.3 µM
Excerpt: National Center for Advancing Translational Sciences [NCATS]
NIH Chemical Genomics Center [NCGC]
U.S. Environmental Protection Agency [EPA]
National Institutes of Environmental Health Sciences [NIEHS]
National Toxicology Program [NTP]
U.S. Food and Drug Administration [FDA]
Thyroid receptor (TR), a nuclear hormone receptor, plays an important role in development, proliferation, differentiation, metabolism, brain function, and cardiovascular system. […] To profile the Tox21 10K compound library in TR signaling, a cell-based GH3-TRE-Luc assay (GH3.TRE-Luc cell line, developed by the laboratory of Dr. Albertinka J. Murk, Wageningen University) was used to measure the inhibition of TR. GH3 (rat pituitary tumor) cells stably expressing a TR activity sensor consisting of two TR response elements and a luciferase reporter gene. The cytotoxicity of the Tox21 compound library against the GH3.TRE-Luc cell line was tested in parallel by measuring the cell viability using CellTiter-Fluor assay (Promega, Madison, WI) in the same wells.
Tox21 Assay Protocol Summary:
GH3.TRE-Luc cells were dispensed at 1500 cells/4 uL/well into 1536-well white solid bottom plates using a Multidrop Combi dispenser (Thermo Fisher Scientific Inc., Waltham, MA). After the assay plates were incubated at 37 C for 4 hours, 23 nL of library compound or DMSO controls was transferred to the assay plates by a pintool station (Kalypsys, San Diego, CA), followed by addition of 1 ul of T3 (1 nM, final concentration in the wells) to stimulate TR transactivation. The assay plates were incubated at 37 C for 23.5 h, and then 1 uL of CellTiter-Fluor reagent (Promega, Madision, WI) of measuring cytotoxicity was added to each well using a Bioraptr Flying Reagent Dispenser (FRD) workstation (Beckman Coulter, Indianapolis, IN, USA). The plates were incubated at 37C and 5% CO2 for additional 30 min, and fluorescence intensity was measured by a ViewLux plate reader (PerkinElmer, Shelton, CT).
With NS(=O)(=O)c1cc(C(=O)O)c(NCc2ccco2)cc1Cl the Potency was “inactive”.
In the case of Nc1ccc(O)c(C(=O)O)c1, the Potency is reported as “inactive”.
For O=C1CN(/N=C/c2ccc([N+](=O)[O-])o2)C(=O)N1, the Potency was 60.9 µM (active) and 68.6 µM (active).
For O=C(O)CCCCC(=O)O, the Potency was “inactive”.
For O=C1NC(=O)c2ccccc21, the Potency was “inactive”.
In the case of CC(=O)NS(=O)(=O)c1ccc(N)cc1, the Potency is reported as “inactive”.
With OC(Cn1cncn1)(Cn1cncn1)c1ccc(F)cc1F the Potency was “inactive”.
With CCC1(c2ccccc2)C(=O)NCNC1=O the Potency was “inactive”.
In the case of NC(N)=O, the Potency is reported as “inactive”.
In the case of CC(=O)OCC(COC(C)=O)OC(C)=O, the Potency is reported as “inactive”.
For Cc1cc(=O)[nH]c(=S)[nH]1, the Potency was “inactive”.
In the case of CNC[C@H](O)c1cccc(O)c1, the Potency is reported as “inactive”.
In the case of O=C(O)CS, the Potency is reported as “inactive and 61.6 µM (active)”.
In the case of Nc1ccc(S(=O)(=O)Nc2nccs2)cc1, the Potency is reported as “inactive”.
With O=C(O)CCC(=O)O the Potency was “inactive”.
With CCCC(O)C(CC)CO (stereo not given) the Potency was “inactive”.
With C/C=C/c1ccc(OC)cc1 the Potency was “inactive”.
With Cc1noc(NS(=O)(=O)c2ccc(N)cc2)c1C the Potency was “inactive”.
With Cc1ccc(S(=O)(=O)NC(=O)NN2CCCCCC2)cc1 the Potency was “inactive”.
In the case of Cc1ccc(C)c(OCCCC(C)(C)C(=O)O)c1, the Potency is reported as “inactive”.
With O=c1ccc2ccccc2o1 the Potency was “inactive”.
With O=C(O)CCCCCCCC(=O)O the Potency was “inactive”.
For NNC(=O)c1ccncc1, the Potency was “inactive”.
In the case of C1N2CN3CN1CN(C2)C3, the Potency is reported as “inactive”.
With CCCCOC(=O)CC(CC(=O)OCCCC)(OC(C)=O)C(=O)OCCCC the Potency was “inactive”.
With CCCNC(=O)NS(=O)(=O)c1ccc(Cl)cc1 the Potency was “inactive”.
For O=c1cc[nH]c(=S)[nH]1, the Potency was “inactive”.
With OCCc1ccccc1 the Potency was “inactive”.
In the case of C[C@]12C=CC(=O)C=C1CC[C@@H]1[C@@H]2[C@@H](O)C[C@@]2(C)[C@H]1CC[C@]2(O)C(=O)CO, the Potency is reported as “inactive”.
With CCCN(CCC)S(=O)(=O)c1ccc(C(=O)O)cc1 the Potency was “inactive”.
With O=C(c1ccccc1)C(O)c1ccccc1 (stereo not given) the Potency was “inactive”.
For CC(C)(Oc1ccc(C2CC2(Cl)Cl)cc1)C(=O)O (stereo not given), the Potency was “inactive”.
In the case of NC(=O)c1ccccc1O, the Potency is reported as “inactive”.
With Cc1cc(=O)n(-c2ccccc2)n1C the Potency was “inactive”.
In the case of O=C(O)c1cccc([N+](=O)[O-])c1, the Potency is reported as “inactive”.
With CCCCC1C(=O)N(c2ccccc2)N(c2ccccc2)C1=O the Potency was “inactive”.
In the case of COC(=O)[C@H](Cc1ccccc1)NC(=O)[C@@H](N)CC(=O)O (H-Asp-Phe-OMe), the Potency is reported as “inactive”.
With O=C(O)c1cccnc1 the Potency was “inactive”.
In the case of O=NO, the Potency is reported as “inactive”.
With NC(N)=NC(=O)c1nc(Cl)c(N)nc1N the Potency was “inactive”.
